Results taken from PubChem BioAssay (NCI).
Where “and” joins values, the source holds several entries; their conditions need not be identical. Identical values can stand only once. The panel holds about 79,000 compounds, 15% with a hit somewhere; the sample as a whole holds those more often. Unmarked numbers belong to inactive results. Calls of active or inactive are those of the source. Rule as the data show it: active = growth inhibition above about 70%; inactive = the rest.

Key:
[1] = NCI Yeast Anticancer Drug Screen. Data for the rad50 strain (AID 155);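 also: 0% = growth of vehicle-only cultures of the same strain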; conditions: S. cerevisiae rad50 strain growth inhibition, active compounds read high; at 50.0 µM unless noted
Summary of the method: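 Yeast carrying a defined DNA repair defect were exposed to test compounds, and growth was compared with vehicle-treated controls to give percent inhibition.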

[2] = NCI Yeast Anticancer Drug Screen. Data for the mec2-1 strain (AID 157); conditions: S. cerevisiae mec2-1 strain, active compounds read high; at 50.0 µM unless noted
Summary of the method: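 mec2-1 yeast strain, carrying an alteration in DNA damage repair or cell cycle control, was exposed to compounds; growth inhibition was measured relative to vehicle-treated controls.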

[3] = NCI Yeast Anticancer Drug Screen. Data for the sgs1 mgt1 strain (AID 161);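 also: 0% = growth of cultures given vehicle only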; conditions: S. cerevisiae sgs1 mgt1 strain, active compounds read high; at 50.0 µM unless noted
Summary of the method: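 This yeast growth screen uses a strain with defined DNA-repair lesions; compound-treated growth is compared with vehicle-treated growth.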

[4] = NCI Yeast Anticancer Drug Screen. Data for the cln2 rad14 strain (AID 165);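 also: 0% = growth equal to vehicle treated cultures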; conditions: S. cerevisiae cln2 rad14 strain, active compounds read high; at 50.0 µM unless noted
Summary of the method: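 Yeast carrying cln2 and rad14 alterations (cell cycle control and DNA damage repair) were exposed to compounds. Growth inhibition was measured against vehicle-treated controls.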

[5] = NCI Yeast Anticancer Drug Screen. Data for the bub3 strain (AID 167); conditions: S. cerevisiae bub3 mutant strain, active compounds read high; at 50.0 µM unless noted
Summary of the method: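 Compounds were applied to a genetically altered yeast strain carrying a cell-cycle control defect. Growth inhibition was scored against vehicle-treated controls.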

[6] = NCI Yeast Anticancer Drug Screen. Data for the mlh1 rad18 strain (AID 175); conditions: S. cerevisiae mlh1 rad18 strain growth inhibition, active compounds read high; at 50.0 µM unless noted
Summary of the method: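 Growth inhibition of the yeast strain was measured after compound exposure and expressed relative to vehicle-treated controls. The strain carries defined defects in DNA damage repair.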

Row | SMILES | growth inhibition [1] | growth inhibition [2] | growth inhibition [3] | growth inhibition [4] | growth inhibition [5] | growth inhibition [6]
1 | CC(C)(C)OC(=O)COc1ccc(NC(=O)COc2ccc(Cl)c(Cl)c2)cc1 | -17.4% | -22.2% | -10.2% | -28.8% | -1.8% | -8.6%
2 | CC(C)CC(NC=O)C(=O)O (stereo unspecified) | 11.2% | 1.85% | -0.4% | 9.45% | -0.3% | 8.35%
3 | O=C1OCCOCCOCCOCCOC(=O)c2cccc1n2 | -10.2% | 6.65% | 12.6% | 17.1% | 5.2% | 7.2%
4 | C=C1c2nc3ccccc3n2C=C(c2ccccc2)N1c1ccc(OC)cc1 | -6.5% | 15.3% | -9.25% | -5.85% | 17.5% | 7.05%
5 | COC(=O)C(CCSc1ccccc1)C(=O)OC | 0.85% | -4.45% | 20.1% | 12.1% | 28.2% | -3.1%
6 | OCCC1CCCCN1 (stereo unspecified) | 9.25% | -8.4% | -20.4% | -18.4% | -0.75% | 54.5%
7 | CC1(C)OC(CCl)C2OC(C)(C)OC(CCl)C2O1 (stereo unspecified) | 11.1% | 9.3% | -7.35% | 3.85% | -4.95% | 2.75%
8 | COC(=O)Cc1cc(C)n(C)c(=O)c1CN1C(=O)c2ccccc2C1=O | 10.6% | -10.9% | 5.4% | 12.4% | -11.2% | 20.8%
9 | NC(=O)CSc1c2cc(O)ccc2nc2ccc(O)cc12 | -17.8% | -6.95% | -12.6% | 37.5% | -19.4% | 26.7%
10 | COC1CCC(/C=C(\C#N)C2CCC(C)CC2)CC1 (stereo unspecified) | 18.3% | 22.1% | 43.9% | 12.1% | 30.2% | 30.6%
11 | Cc1cccc[n+]1C | 3.45% | 4.35% | 0.05% | -19.2% | 22.9% | 4.05%
12 | C=CCOC(=O)COc1ccc(Cl)cc1 | -0.95% | -8.1% | -12.3% | -2.15% | -7.75% | 0.55%
13 | CCOC(=O)c1c(NS(=O)(=O)c2ccc(C)cc2)sc(C)c1-c1ccccc1 | -21.4% | -0.45% | -6.2% | 67.8% | 6.85% | -3.65%
14 | CCOC(=O)c1cc2ccccc2cc1N=N | 8.3% | 16.7% | 15% | -2.7% | 23.2% | 28.8%
15 | CCOc1ccc(NC(=O)C(=O)CC(=O)c2c(C)n([O-])c3ccccc3[n+]2=O)cc1 | -5.95% | 3.8% | -34.5% | 7.2% | 0.1% | -10.8%
16 | Cc1cc2nc3c(=O)[nH]c(=O)nc-3n(C/C=N/NC(N)=S)c2cc1C | 5.75% | -7.65% | -5.05% | -45.1% | -12.8% | -2.7%
17 | Nc1cc(C(=O)O)[nH]c(=O)n1 | -23.7% | -18.4% | -20.2% | -70.2% | -18.9% | -10.3%
18 | COc1cc2ccc3c4ccccc4cnc3c2cc1OC | 8.1% | 5.4% | 0% | 18.2% | 13.7% | 13.2%
19 | CC(C)CCC[C@@H](C)C1CCC2[C@@H]3CCC4C[C@@H](CCC=C(c5cc(Cl)c(O)c(C(=O)O)c5)c5cc(Cl)c(O)c(C(=O)O)c5)CC[C@]4(C)C3CC[C@@]21C (stereo partly specified) | -26.4% | -21.9% | -14.7% | -41% | 8.5% | -45.9%
20 | CC1=C(C)CC2(CCCCC2=O)S(=O)C1 (stereo unspecified) | -34.8% | -28.8% | -9.85% | 11.1% | 15.8% | 2.55%
21 | COC(=O)c1cc(NC(=O)Nc2cccc(C(C)=O)c2)cc(C(=O)OC)c1 | -9.75% | 31.2% | 25.6% | -10.2% | 37.6% | 36.4%

Row | SMILES | growth inhibition [1] | growth inhibition [2] | growth inhibition [3] | growth inhibition [4] | growth inhibition [5] | growth inhibition [6]
22 | Cc1ccc(Cl)cc1NC(=O)Nc1ccccc1Cl | 11.5% | 12.2% | 6.05% | -12.2% | 8.85% | -11%
23 | O=C(O)Cn1c(=O)[nH]c(=O)c2[nH]cnc21 | 4.6% | -26.4% | -0.3% | 13.8% | -9.2% | -12%
24 | CCCCC(NC(=O)C(C)NC(=O)OCc1ccccc1)C(=O)O (stereo unspecified) | 2% | 6.3% | 3.4% | 4.75% | 12.8% | -9.6%
25 | CC(=O)OCC1OC(O)C(NC(=O)C(F)(F)F)C(OC(C)=O)C1OC(C)=O (stereo unspecified) | 99.6% (active) | 99.8% (active) | 99.7% (active) | 99% (active) | 99.3% (active) | 99.5% (active)
26 | CC1CC(OCCO)CC(C)(C)C1 (stereo unspecified) | 13% | 0.5% | 6.95% | -8.8% | 14.9% | 7.2%
27 | CCCCCC#CC[C@@H](O)[C@@H](O)COCc1ccccc1 | 17.4% | 8.6% | 32.2% | 29.2% | -20.8% | 9.9%
28 | O=C(O)/C=C\C(=O)Nc1ccc2c(c1)Cc1cc(O)ccc1-2 | 7.95% | 30.8% | 17.8% | 25.7% | 21.9% | -0.3%
29 | Nc1ccc2c(C(F)(F)F)cc(=O)oc2c1 | 14.2% | -2.2% | 8.2% | -29.6% | 8.55% | 8.8%
30 | COc1ccc(-c2nc(Sc3c([N+](=O)[O-])ncn3C)n[nH]2)cc1 | -1.25% | 5.75% | 3.7% | 25.7% | 12.5% | -6.6%
31 | O=[N+]([O-])c1ccc(C[n+]2ccccc2)cc1 | -1.25% and 31.9% | 13.2% and -3.9% | -4.2% and -1.45% | -15.8% and 16.4% | -6.95% and -2.65% | -18.2% and 13.7%
32 | CC(C)(C)NSc1nc2ccccc2s1 | -21.8% | 2.45% | -12.7% | 4.2% | -2.5% | -8.5%
33 | COC(=O)C1=CO[C@@H](OC2OC(CO)C(O)C(O)C2O)[C@H]2[C@@H]1C=C[C@@]21C=C([C@H](C)OC(=O)/C=C/c2ccc(OC3OC(CO)C(O)C(O)C3O)cc2)C(=O)O1 (stereo partly specified) | -18.4% | -18.6% | -20.1% | -6.15% | 2.65% | -20.1%
34 | [N-]=[N+]=CC(=O)CCC(=O)N(c1ccccc1)c1ccccc1 | -30% | -20.8% | -52.5% | -28.5% | 2.2% | -30.6%
35 | O=C(C#Cc1ccccc1)Nc1ccccc1CC(c1c[nH]c2ccccc12)c1c[nH]c2ccccc12 | 0.75% | -2.25% | 1.55% | 5.4% | 8.85% | -7.65%
36 | COC1OC(CI)C(O)C(O)C1O (stereo unspecified) | -6.05% | 2.4% | -4.45% | -24.2% | 37.8% | -16.7%
37 | CN(C)CCS(=O)(=O)c1ccc(Cl)cc1 | 38.9% | 14.6% | 14.4% | 16.5% | 9.85% | 20.6%
38 | ON=C1CCC(c2ccccc2)CC1 (stereo unspecified) | -21.3% | -24% | 13.8% | -24.2% | 2.85% | -9.6%
39 | CN1CCC/C1=N\C(=Nc1ccccc1)N1CCCC1 | 7.95% | -1.8% | -6.05% | 12.5% | -4.35% | -9.15%
40 | N#CNC(N)=NCCO | -22.2% | -2.25% | -36.9% | -12% | -28.5% | -20.6%
41 | O=C1CN(c2cccc(Cl)c2)C(=O)CN1/N=C/c1ccco1 | 18.9% | -14.5% | 18% | 12.7% | 23.8% | 22.1%
